Compounds with a hit are over-represented: about 19% of the library has one in this group of screens.
IL1B secr inh = blocks inflammasome-driven IL-1 beta release; activity change, % at 57.5 µM; AID 743279; actives 4.7% (n = 360,000); THP-1 LPS/ATP IL-1B secretion, AlphaLISA, 16 h; hits give low values; in the data active means activity change below about -50%; inconclusive means mostly about -30% to -49%
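THP-1 cells pretreated 1 hr with compounds (up to 57.5 uM final), then stimulated with LPS (250 ng/mL final) plus ATP (1.25 mM final); secreted IL-1B measured by AlphaLISA after 16 hr, decreased signal indicating inhibition.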
DT40 TDP1 CPT = growth inhibition of DT40 Tdp1-/-;hTDP1 cells with camptothecin (screen for TDP1 inhibitors); chicken DT40 Tdp1-/-;hTDP1 cells + 20 nM CPT, ATP luminescence, 48 h; Potency, µM (titrated, usually from 46.2 µM), without a hit: at the highest dose activity change, negative = growth inhibition, usual class: inhibitors; actives 12% (n = 420,000); AID 686979; further: potency means the concentration at half of the fitted maximal effect; nearly all actives have a fitted effect of over 55% in size
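Chicken DT40 Tdp1-/- cells complemented with human TDP1, 400 cells/well, exposed to compounds plus 20 nM camptothecin for at least 48 h at 37 C; viability read as ATP content by CellTiter-Glo luminescence.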
ELG1 DNA repair = blocks ELG1-dependent DNA repair in HEK293T cells. Potency, µM (top dose mostly 46.1 µM), inactives show at the top dose activity change, negative = inhibition, actives largely listed as inhibitors. HEK293T ELG1-luciferase reporter, luminescence, 16 h; DNA damage induced by 5-fluorouridine. AID 504467. actives 2.3% (n = 330,000); further: potency means the concentration at half of the fitted maximal effect; nearly all actives have a fitted effect of over 55% in size
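In this reporter screen, reduction of luminescence relative to DMSO vehicle indicated activity. Compounds and 5-fluorouridine were added together to 2,000 cells per well, incubated for 16 hr at 37 °C, then developed with ONE-Glo.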
TDP1 block = TDP1 (human) enzyme inhibition. AID 485290. actives 0.28% (n = 350,000). Potency, µM (doses to about 130 µM), for inactives: at the highest dose activity change, negative = inhibition, usual class: inhibitors. recombinant TDP1, AlphaScreen DNA substrate cleavage. Q9NUW8; further: potency means the concentration at half of the fitted maximal effect; nearly all actives have a fitted effect of over 40% in size
Target sequence (Q9NUW8 whole entry, looked up): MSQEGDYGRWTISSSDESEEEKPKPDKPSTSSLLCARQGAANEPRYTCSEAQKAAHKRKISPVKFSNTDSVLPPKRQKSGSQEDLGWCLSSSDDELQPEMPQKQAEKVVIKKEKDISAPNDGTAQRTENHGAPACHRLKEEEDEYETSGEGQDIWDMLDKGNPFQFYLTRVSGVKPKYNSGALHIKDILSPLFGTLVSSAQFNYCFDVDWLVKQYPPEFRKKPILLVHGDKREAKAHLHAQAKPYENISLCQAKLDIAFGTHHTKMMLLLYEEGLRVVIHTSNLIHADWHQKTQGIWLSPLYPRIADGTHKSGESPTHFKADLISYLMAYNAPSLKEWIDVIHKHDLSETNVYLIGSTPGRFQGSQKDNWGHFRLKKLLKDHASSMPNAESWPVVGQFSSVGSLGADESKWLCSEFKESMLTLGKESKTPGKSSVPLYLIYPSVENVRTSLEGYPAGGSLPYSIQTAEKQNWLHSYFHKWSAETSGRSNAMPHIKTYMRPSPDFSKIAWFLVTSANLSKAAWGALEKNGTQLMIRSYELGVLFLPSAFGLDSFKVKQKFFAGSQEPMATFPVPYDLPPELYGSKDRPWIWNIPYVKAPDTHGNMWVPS
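Here, a 5' biotin and 3' phosphotyrosine-FITC DNA oligonucleotide reports Tdp1 activity: intact substrate bridges AlphaScreen beads, while cleavage leaves a 3' phosphate and drops signal. All incubations at room temperature.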
TDP1 cell noCPT = qHTS for Inhibitors of human tyrosyl-DNA phosphodiesterase 1 (TDP1): qHTS in cells in absence of CPT. AID 686978, 2013. Potency, µM (doses to about 46.2 µM), for the others: at the highest dose activity change, negative = growth inhibition, usual class: inhibitors. actives 15% (n = 420,000). DT40 Tdp1-/- hTDP1 cells, no CPT, ATP luminescence, 48 h; further: potency means the concentration at half of the fitted maximal effect; nearly all actives have a fitted effect of over 55% in size
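Luminescent ATP content (CellTiter-Glo) served as the growth readout. Knockout chicken DT40 cells expressing human TDP1 were exposed to compounds without camptothecin for a minimum 48 hr at 37 °C.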
Giardia kill = Giardia lamblia killing | Giardia lamblia trophozoite viability | activity change, % at 7.66 µM, hits read low | actives 0.15% (n = 340,000) | AID 540267; in the data active means activity change below about -80%; inconclusive means between about -30% and that limit;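 further: parasites exposed to compound for two days anaerobically before the ATP read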
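Each well holds 100 Giardia trophozoites and compound. After two days (48 hrs) at 37 deg C in anaerobic conditions, ATP is quantified by luminescence.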
Starred values were filed as active, the others as inactive; u = inconclusive; x = not tested or not shown; [ ] = another dose, or the depositor's remark. Unless noted, the call rests on the fitted dose curve; in most records, active means well fitted curve in the direction sought with a large enough effect; inconclusive means small, poorly fitted or top-dose-only effect, or another doubt; inactive means no such curve, though single readings can be large; an effect the other way counts as inactive or inconclusive. On the % scale 0 is the no-effect control and ±100 the full control effect.

SMILES	IL1B secr inh	DT40 TDP1 CPT	ELG1 DNA repair	TDP1 block	TDP1 cell noCPT	Giardia kill
CN1CCc2sc(NC(=O)Cc3ccccc3)c(C(=O)Nc3ccc(Cl)cc3)c2C1	x	x	x	-6%	x	x
O=C(Nc1ccccc1)c1ccc[n+](Cc2ccc([N+](=O)[O-])cc2)c1	-59*	0%	17%	-5%	2%	-2
COc1cc(NC(=O)c2cc(-c3cc(F)ccc3OC(C)C)n[nH]2)cc(OC)c1OC	u	u	x	x	16µM*	x
COCCNC(=O)C1(C)CCCN(Cc2ccc(Cl)c(Cl)c2)C1 (stereo not given)	14	21µM*	x	x	16µM*	x
CN1C(=O)[C@@](O)(CC(=O)c2ccccc2)c2cc(Br)ccc21	61	5.8µM*	x	x	6.5µM*	x
Oc1c(N=NC(=S)Nc2ccccc2F)c2ccccc2n1Cc1ccccc1F	0	16µM*	u	11%	7.3µM*	-25
COc1cccc(CNC(=O)Cn2nc(C)c3c(C)n(-c4ccc(C)cc4)nc3c2=O)c1OC	11	-28%	-11%	0%	-21%	-1
COc1cc(OC)c(NC(=O)c2sc3nc4n(c(=O)c3c2C)CCCC4)cc1Cl	x	34%	x	5%	3%	x
Cc1ccccc1Cn1c(Cc2ccccc2)nc2ccccc21	-20	u	-7%	-3%	18µM*	5
COCCNc1nc(Nc2ccc(C)cc2C)c2sccc2n1	18	1.8µM*	x	x	1.5µM*	x
O=C(Nc1ccc(Nc2ccccc2)cc1)c1ccc(Cl)cc1Cl	u	15µM*	x	x	u	7
CCc1nnc(N2C(=N)SCC2=O)s1	10	8%	9%	-1%	u	6
CCCCCNC1=CC(=O)CC(c2ccccc2)C1 (stereo not given)	-3	u	-29%	2%	18µM*	-1
O=C(c1ccncc1)N1CCN(S(=O)(=O)c2ccc3ccccc3c2)CC1	42	-17%	15%	x	-18%	1
O=[N+]([O-])c1c(C(Cl)Cl)nn(-c2ccccc2)c1N1CCCC1	-25	21µM*	-1%	11%	u	-17
COc1cc2c(cc1OC)C(C)N(S(=O)(=O)c1ccc(C)cc1)CC2 (stereo not given)	8	-19%	2%	x	u	8
CCOc1ccccc1C1CC(=O)Oc2c1c(=O)n(C)c1ccccc21 (stereo not given)	x	-1%	x	2%	17%	x
O=C(NCC1CCCC(CNC(=O)Nc2ccc(Cl)cn2)C1)Nc1ccc(Cl)cn1 (stereo not given)	-83*	u	u	5%	u	11
CCOCCn1c2ccccc2c2nc3ccccc3nc21	u	u	2%	x	u	3
O=C(Cn1c(=O)oc2cc(S(=O)(=O)NCc3ccccc3)ccc21)NCc1ccco1	-13	u	-19%	3%	u	9
CCCCNC(=O)/C(=C\c1ccc([N+](=O)[O-])o1)NC(=O)c1ccccc1	25	16µM*	u	-4%	u	-101*
COc1ccc(NS(=O)(=O)c2cc(C)ccc2NC(=O)c2cc(C)oc2C)cc1	55	0.92µM*	u	10%	0.58µM*	-17
CCOC(=O)c1cccc(NC(=O)c2ccc3nc(Cc4ccccc4)oc3c2)c1	x	23µM*	x	-1%	16µM*	x
Cc1cccc(CCNC(=O)c2cc3c(=O)[nH]c4ccc(C)cc4c3s2)c1	x	0%	x	1%	-26%	x
CCOC(=O)C(C)N1C(=O)S/C(=C/c2ccc3c(c2)n(C)c(=O)n3C)C1=O (stereo not given)	-27	u	3%	-9%	u	-2
SMILES	IL1B secr inh	DT40 TDP1 CPT	ELG1 DNA repair	TDP1 block	TDP1 cell noCPT	Giardia kill
COc1ccc(OC)c(NC(=O)c2ccc(-c3nc(CSc4ccccc4)c(C)o3)cc2)c1	x	21µM*	x	0%	21µM*	x
C/C(=N/Nc1nc(C)cc(-c2ccccc2)n1)c1ccco1	-11	21µM*	-26%	2%	u	-8
COC(=O)c1sccc1-c1ccc(C(=O)Nc2cccc(Cl)c2)o1	11	u	u	-5%	23µM*	-3
C=CS(=O)(=O)O	x	16%	x	x	13%	x
COc1ccc(CN2C(=O)N(c3ccc(C)cc3)C(=O)C2CC(=O)Nc2ccccc2)cc1OC (stereo not given)	x	-27%	x	-4%	u	x
COc1ccc(-n2c(-c3ccccc3)nnc2-c2ccc(Cl)cc2)cc1	0	-12%	2%	0%	u	-16
O=C1CC(SCc2nc3ccccc3[nH]2)C(=O)N1c1cccc(Cl)c1 (stereo not given)	11	u	3%	x	13µM*	7
O=C(CN(CCc1ccccc1)S(=O)(=O)c1ccccc1)NCc1ccc(Cl)cc1	x	u	x	5%[12.3 µM]	u	x
CN1CCN(C2=C(Cl)C(=O)C(c3cnc(N4CCCCC4)s3)=C(Cl)C2=O)CC1	0	2.1µM*	-4%	6%	1.6µM*	1
COC(=O)[C@]12CCCCC=C1N(Cc1cccc3ccccc13)C(=O)[C@H](CC(=O)NCc1ccc(C)o1)C2	0	u	x	x	21µM*	x
Nc1c(C(=O)Nc2ccc(OC(F)(F)F)cc2)sc2nc(-c3ccncc3)ccc12	x	10µM*	x	-3%	6.5µM*	x
C=CCC[C@H](Cc1ccc(F)cc1)C(=O)OC[C@@H](C)NC(=O)[C@H](CC=C)CC(=O)NCCO	0	-23%	18%	2%	u	3
Cc1ccc(Cl)cc1N1CCN(C(=O)C2CCN(S(=O)(=O)c3cn(C)cn3)CC2)CC1	x	u	x	-1%	u	x
COc1cc(Cl)c(NC(=O)c2cc(CN3CCCC3)on2)c(OC)c1	x	2%	x	1%	-22%	x
CCOc1ccc(CN2C(=O)c3ccccc3Sc3ccc(C(=O)O)cc32)cc1	x	u	x	3%	u	x
COc1ccc(-c2cnc3c(NC(C)=O)cc(-c4cccc(C(=O)NCCO)c4)cn23)cc1OC	-55*	21µM*	x	x	21µM*	x
CNC(=S)NCCc1ccccc1	7	18%	u	x	5%	31
COc1ccc(NC(=S)N2CCN(CCN3C(=O)c4cccc5cccc(c45)C3=O)CC2)cc1	28	-13%	-4%	3%	u	14
